Only some compounds are listed: those with a hit (about 7.2% of all), similar ones and a draw of the others.
SNCA expr inh: SNCA gene expression inhibition. HEK-293 SNCA-luciferase knock-in, luminescence, 24 h. Potency, µM (series often up to 57.2 µM), without a hit: at the highest dose activity change, negative = inhibition, usual class: inhibitors. 140,000 tested, 0.17% active. AID 1671194;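 note: plate controls were DMSO cells for no effect and cell-free wells for full effect; nearly all actives have a fitted effect of over 45% in size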
NPR1 antag: human Npr1 receptor antagonism. P16066. HEK293 hNpr1 GloSensor cGMP, ANP-stimulated luminescence. Potency, µM (series often up to 46.3 µM), inactives show at the top dose activity change, negative = inhibition, actives largely listed as inhibitors. 76,000 tested, 1.6% active. AID 1347048; calls by dose curve; note: nearly all actives have a fitted effect of over 60% in size
Target sequence (P16066 whole entry, looked up): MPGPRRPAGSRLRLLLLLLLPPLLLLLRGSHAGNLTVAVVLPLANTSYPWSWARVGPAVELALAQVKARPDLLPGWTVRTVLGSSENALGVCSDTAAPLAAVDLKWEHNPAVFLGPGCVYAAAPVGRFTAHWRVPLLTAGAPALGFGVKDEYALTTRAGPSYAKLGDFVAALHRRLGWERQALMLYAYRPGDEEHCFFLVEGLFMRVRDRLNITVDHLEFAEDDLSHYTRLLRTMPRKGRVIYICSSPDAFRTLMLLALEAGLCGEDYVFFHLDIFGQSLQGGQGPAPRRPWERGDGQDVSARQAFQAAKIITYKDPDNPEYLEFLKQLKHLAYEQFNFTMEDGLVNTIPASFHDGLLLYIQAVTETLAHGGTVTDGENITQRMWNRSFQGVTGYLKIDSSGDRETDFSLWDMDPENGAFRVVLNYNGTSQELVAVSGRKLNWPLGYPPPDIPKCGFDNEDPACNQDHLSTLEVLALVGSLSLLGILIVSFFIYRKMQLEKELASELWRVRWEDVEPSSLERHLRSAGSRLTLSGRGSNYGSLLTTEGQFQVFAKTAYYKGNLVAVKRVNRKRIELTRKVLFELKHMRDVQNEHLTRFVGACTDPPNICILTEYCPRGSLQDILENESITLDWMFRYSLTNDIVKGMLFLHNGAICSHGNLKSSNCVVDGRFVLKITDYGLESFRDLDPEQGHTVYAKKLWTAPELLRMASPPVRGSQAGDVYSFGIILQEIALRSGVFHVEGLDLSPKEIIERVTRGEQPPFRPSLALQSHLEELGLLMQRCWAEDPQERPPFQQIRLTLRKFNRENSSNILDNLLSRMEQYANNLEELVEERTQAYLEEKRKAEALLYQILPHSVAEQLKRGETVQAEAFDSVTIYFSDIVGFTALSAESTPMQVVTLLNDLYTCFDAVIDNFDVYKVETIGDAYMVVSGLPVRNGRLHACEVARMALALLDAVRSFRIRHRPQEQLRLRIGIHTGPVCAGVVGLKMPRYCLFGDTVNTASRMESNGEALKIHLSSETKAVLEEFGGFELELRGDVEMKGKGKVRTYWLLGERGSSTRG
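Compound pre-incubated 30 min at room temperature on GloSensor-loaded HEK293 cells stably carrying hNpr1 and the pGS-40F cGMP biosensor. Stimulation uses hNppA at 0.1 nM final; luminescence is taken at baseline and 20 min post-agonist.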
Luciferase inh: inhibitors of firefly (Photinus pyralis) luciferase; P08659; purified P. pyralis luciferase, luminescence, biochemical; Potency, µM (highest dose often 115 µM), usual class: inhibitors; 76,000 tested, 2.5% active; AID 1347043; note: nearly all actives have a fitted effect of over 65% in size
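Biochemical qHTS: compound (6-point titration) added to 10uM D-luciferin plus 10uM ATP in Tris acetate pH 7.5 buffer with Mg, Tween-20 and BSA, then purified enzyme at 10nM; light output imaged.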
HEK293 viab: cell viability loss counter-screen | HEK-293-SNCA-luc viability, GF-AFC fluorescence, 24 h | Potency, µM (doses to about 57.1 µM), without a hit: at the top dose activity change, negative = cytotoxicity, actives largely listed as cytotoxic | 150,000 tested, 0.12% active | AID 1671193;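 note: 0% = DMSO-treated cells and -100% = medium-only wells without cells; nearly all actives have a fitted effect of over 30% in size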
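HEK-293-SNCA-luc cells (1500/well) plated 24 h, then exposed 24 h to a dilution series; GF-AFC added 30 min at 37C, fluorescence 405/540 nm; normalised to medium-only and DMSO wells, Hill fit.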
HEK293 tox: kills HEK 293 cells | HEK 293 viability, ATP luminescence (CellTiter-Glo), 48-72 h | Potency, µM (top dose mostly 115 µM), for the others: at the highest dose activity change, negative = cytotoxicity, most hits filed as inhibitors | 94,000 tested, 6.6% active | AID 1345083; note: nearly all actives have a fitted effect of over 60% in size
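Pintool-delivered compounds were incubated with HEK 293 cells (250 cells/well) at 37 degree Celsius for 48 or 72 hr. ATP-dependent luminescence (CellTiter-Glo) then reported remaining viable cells.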
3T3 cytotox: NIH 3T3 cell cytotoxicity | NIH 3T3 viability, CellTiter-Glo ATP luminescence, 48-72 h | Potency, µM (series often up to 96.7 µM), for inactives: top-dose activity change, negative = cytotoxicity, hits mostly inhibitors | 94,000 tested, 4.3% active; note: nearly all actives have a fitted effect of over 55% in size
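Viability of NIH 3T3 cells after 48 or 72 hr compound treatment at 37 °C was assessed by CellTiter-Glo, with luminescence imaged following a 10 min room-temperature step.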
* marks the source's active call; other numbers are inactive results; i = inactive; ? = inconclusive; nt = not tested or not shown; ! = not active in a repeat; [ ] = another dose, or the depositor's remark. Unless noted, calls come from the whole dose curve; as a rule, active = well fitted curve in the direction sought with a large enough effect; inconclusive = small, poorly fitted or top-dose-only effect, or another doubt; inactive = no such curve, though single readings can be large; an effect the other way counts as inactive or inconclusive. Unless noted, % is set by controls: 0 for no effect and ±100 for the full control effect; potency is the fitted concentration of half-maximal effect.

SMILES	SNCA expr inh	NPR1 antag	Luciferase inh	HEK293 viab	HEK293 tox	3T3 cytotox
O=C1NC(=NC2CCCCC2)C2(CCN(Cc3ccc(F)cc3)C2)N1c1cccnc1 (stereo unspecified)	1.9%	nt	nt	-5.4%	i	39.8µM*
COc1cccc(-c2cccc(CN3CCCC3C(=O)N3CCCCC3)c2)c1 (stereo unspecified)	19.7%	nt	nt	3.7%	?	?
Cc1nn(-c2ccc(C(F)(F)F)cc2)c(C)c1[C@@H]1C=C[C@@H](NC(=O)c2cccnc2)C1	55.2%[87.6 µM]	-26.2%[70.6 µM]	?	-21.7%[87.6 µM]	?	28.2µM*
CCCN1C(=O)CCc2cc(NC(=O)c3ccc4c(c3)OCO4)ccc21	37.4%	-2.5%	31.6µM*	-7.8%	44.7µM*	?
COc1ccccc1-c1cccc(C(=O)N2CCN(C(=O)Nc3ccc(Cl)cc3)CC2)c1	6.6%	nt	nt	0.8%[12.5 µM]	?	?
O=C(NCCc1ccccc1F)c1nc2sccn2c1-c1ccc(C(F)(F)F)cc1	?	nt	nt	2.1%	25.1µM*	28.2µM*
O=C(c1ccc2c(c1)OCO2)N1CCC(N2CCOC2=O)CC1	-18.7%	nt	nt	3.9%	i	i
Cn1cc(CN2C[C@@H]3C[C@H](C2)c2ccc(NS(=O)(=O)c4cccc(F)c4)c(=O)n2C3)c2ccccc21	-29.9%	-23.4%	i	-25.6%	31.6µM*	12.6µM*
COc1ccc(NC(=O)N2CCCC(Cn3c(C4CC4)nc4cccnc43)C2)cc1Cl (stereo unspecified)	33.3%	-9.8%	i	-17.2%	70.8µM*	?
COc1ccc(CN2Cc3[nH]cnc3C[C@H]2c2nc(-c3ccc4ccccc4c3)no2)cc1	14.2%	-20.2%	i	-14.7%	44.7µM*	39.8µM*
Cn1cccc1C(=O)N1CC(c2nc(CCOCC3CCCC3)no2)C1	16.1%	-1.2%	i	3.6%	?	-15.2%
O=C(NCc1ccccc1)C1CCCN(Cc2cccc(-c3ccsc3)c2)C1 (stereo unspecified)	nt	nt	nt	nt	?	39.8µM*
COc1cccc(-c2cccc(CN3CCCC3C(=O)NCc3ccc(Cl)cc3)c2)c1 (stereo unspecified)	nt	nt	nt	nt	39.8µM*	39.8µM*
CN1Cc2nc(NCc3ccccc3)ccc2OCC1=O	9.9%[87.6 µM]	?	i	5.6%[87.6 µM]	?	?
Cc1cc(C)cc(-c2ccc(CN3CCCC(N[S+](=O)([O-])c4cccs4)C3)cc2)c1 (stereo unspecified)	-24.0%	nt	nt	-9.6%	35.5µM*	31.6µM*
COc1ccccc1-c1ccc(CN2CCCCC2C(=O)NCc2cccc(F)c2)cc1 (stereo unspecified)	nt	nt	nt	nt	31.6µM*!	?
COCCN1CCCCCC(O)c2cc(C(=O)NCCCN3CCCC3=O)ccc21 (stereo unspecified)	-2.9%	1.1%	i	-25.8%	-4.2%	-5.3%
Cc1ccc(NC(=O)CC2CCCN(c3cnn(CC4CC4)c(=O)c3)C2)cc1C (stereo unspecified)	-5.1%	-5.6%	i	-13.1%	?	39.8µM*
CCc1ccc(NC(=O)C2CCc3nc(N4CCN(C(=O)C(C)C)CC4)sc3C2)cc1 (stereo unspecified)	2.0%	-27.1%	i	-0.5%	?	-18.8%
O=C(O)CCC(=O)N1Cc2ccccc2CC2(CCCCN2CC2CCOCC2)C1 (stereo unspecified)	-20.2%	nt	nt	8.0%	-3.8%	-1.9%
CSc1ccc(-c2cccc(CN3CCC(NC(=O)Nc4ccccc4F)CC3)c2)cc1	nt	nt	nt	nt	17.8µM*	12.6µM*
C#CCNC(=O)c1nc2cccnc2n(C2CCCC2)c1=O	-10.6%[87.6 µM]	nt	nt	-8.8%[87.6 µM]	?	-28.2%[138 µM]
O=C(c1ccccc1F)N1CCN(CCn2nc3n(c2=O)CCCC3)CC1	nt	nt	nt	nt	1.0%	1.4%
CN1Cc2ccc(Nc3ccccc3)nc2C(C)(C(=O)NCc2cccs2)C1 (stereo unspecified)	-14.8%[87.6 µM]	-19.9%[70.6 µM]	i	-22.5%[87.6 µM]	70.8µM*	?

Assay outcomes as filed in PubChem BioAssay.
